In PubChem BioAssay (NCI):
This is part of a sample that, as a whole, favours compounds with a hit. Of some 79,000 tested, about 15% had one in any assay. Values without a mark were called inactive. The source made the active and inactive calls. Rule as the data show it: active = growth inhibition above about 70%; inactive = the rest.

Assay: NCI Yeast Anticancer Drug Screen. Data for the sgs1 mgt1 strain (AID 161);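 also: 0% = growth of cultures given vehicle only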
Details: S. cerevisiae sgs1 mgt1 strain, at 50.0 µM, stronger effect = higher value
Method in brief: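 Yeast cells carrying a defined DNA-repair defect were exposed to test compounds. Growth inhibition was measured relative to vehicle-treated controls.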

Row | SMILES | growth inhibition
1 | COc1ccc2c3c1OC1C(O)C=CC4C(C2)N(N=O)CCC341 (stereo not drawn) | -4.2%
2 | CCN(CC)C1CCCCC1 | -0.9%
3 | COc1ccc2c(c1OC(C)=O)-c1cc(OC(C)=O)cc3c1C(C2)NCC3 (stereo not drawn) | -5.7%
4 | CC1(C)N=C(N)N=C(N)N1c1ccc(OCCOc2ccc(S(=O)(=O)F)cc2)cc1 | -2.05%
5 | C[N+](C)(Cc1ccc([N+](=O)[O-])cc1)c1ccc(N(CCCl)CCCl)cc1 | -33%
6 | [Cl][Pt]([Cl])[Cl].[NH-]C1CN2CCC1CC2 (stereo not drawn) | -13.8%
7 | [CH3][Sn]([CH3])([Br])[CH2]CCCBr | 99.4% (active)
8 | CCCCCCCCCCCCCCCCP(=O)(O)OP(=O)(O)OCC1OC(n2cnc3c(N)ncnc32)C(O)C1O (stereo not drawn) | 88.2% (active)
9 | CCCOP(=O)(OCCC)C(=O)Nc1ccc(Br)cc1 | 6.25%
10 | [Cl][Pt][Cl].c1ccc([PH+](c2ccccc2)c2ccccc2)cc1.c1ccc([PH+](c2ccccc2)c2ccccc2)cc1 | -4.95%
11 | CN(C)c1ccc(C=O)cc1.[C-]#[O+].[C-]#[O+].[C-]#[O+].[Cr] | -57.5%
12 | CN(C)c1ccc([N+](=O)[O-])c([N+](=O)[O-])c1 | -7.75%
13 | CC1(C)CN=C(Nc2ccc(Cl)cc2)S1 | -12.1%
14 | N[C@@H](Cc1ccc2oc3cc(=O)c4ccccc4c-3nc2c1)C(=O)O | 10%
15 | CC1=CC(=O)C2=C(C)C[C@H](O)[C@@H]3[C@H](OC(=O)[C@H]3C)[C@@H]12 | 6.4%
16 | CCOP(=O)(OCC)C(O)c1ccc(Cl)cc1 (stereo not drawn) | -0.6%
17 | c1ccc(N=Nc2ccccc2)cc1 | -4.2%
18 | CNC(=O)N1CN(c2ccccc2)C2(CCN(CCCC3(c4ccc(F)cc4)OCCO3)CC2)C1=O | -4.4%
19 | O=C1C(=C([O-])c2ccccc2)C(=O)c2ccccc21.O=C1C(=C([O-])c2ccccc2)C(=O)c2ccccc21.[Fe+2] | 14.6%
20 | C[C@]12CCC(=O)C=C1CC[C@@H]1[C@@H]2CC[C@]2(C)C(=O)[C@H](n3ccnc3)C[C@@H]12 | 0.9%

Row | SMILES | growth inhibition
21 | Cc1cc(C(C)(C)C)ccc1O | 8.95%
22 | [NH-]C(CCC(N)=O)C(=O)O.[NH-]C(CCC(N)=O)C(=O)O.[Pd+2] (stereo not drawn) | -7.55%
23 | CC1C(C)(C)P(=O)(Oc2ccc3ccccc3c2)C1(C)C (stereo not drawn) | 84% (active)
24 | c1ccc(-c2ccc[n+](CC[n+]3cccc(-c4ccccn4)c3)c2)nc1 | -25.4%
25 | O=C(O)C(O)CO.[Pb] (stereo not drawn) | -2.5%
26 | Cc1ccc(S(N)(=O)=O)cc1 (tested in a mixture with another compound) | 8.8%
27 | Cc1ccc2nc(CCl)[nH]c2c1 | 34%
28 | CCCCS(=O)(=O)C(c1ccccc1)c1ccccc1 | 96% (active)
29 | CCOP(=O)(OCC)/C(C#N)=C/C=C/c1ccco1 | -30.7%
30 | OC1(C#[C][Hg][C]#CC2(O)CCCCC2)CCCCC1 | 90.7% (active)
31 | CCOc1cc(CCNC)c2c(ccc3ccc(OC)c(O)c32)c1OC | 4.75%
32 | Oc1cc(Cl)ccc1Cl | 98.6% (active)
33 | C[C@]12CC[C@H]3[C@@H](CCC4=C(Br)C(=O)CC[C@@H]43)[C@@H]1CC[C@@H]2O | 10.6%
34 | COc1cc(C=Nc2ccc(C(=O)O)c(O)c2)ccc1N(CCCl)CCCl | 65.2%
35 | Cc1cc2oc(=O)c3c(c2c(O)c1CN1CCOCC1)CCCC3 | 16.5%
36 | CC1=C(C)C(=O)O[C@@H]([C@](C)(O)[C@]2(O)CC[C@@]3(O)[C@@H]4C[C@H]5O[C@]56[C@@H](O)C=CC(=O)[C@]6(C)[C@H]4CC[C@]23C)C1 | 10.7%
37 | CC(C)/C=C/C1(C(C)C)C(=O)NC(=O)NC1=O | -4.85%
38 | COC(=O)C(Cl)Cl | -1.85%
39 | NC(=O)c1cc(N(CCCl)CCCl)c([N+](=O)[O-])cc1[N+](=O)[O-] | 10.4%

Assay: NCI Yeast Anticancer Drug Screen. Data for the cln2 rad14 strain (AID 165);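 also: 0% = growth equal to vehicle treated cultures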
Details: S. cerevisiae cln2 rad14 strain, at 50.0 µM, stronger effect = higher value
Method in brief: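 Growth inhibition, relative to vehicle-treated controls, is the read-out. The test organism is a yeast strain with defined genetic alterations, cln2 rad14.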

Row | SMILES | growth inhibition
40 | COc1ccc2c3c1OC1C(O)C=CC4C(C2)N(N=O)CCC341 (stereo not drawn) | 11.5%
41 | CCN(CC)C1CCCCC1 | -35.7%
42 | COc1ccc2c(c1OC(C)=O)-c1cc(OC(C)=O)cc3c1C(C2)NCC3 (stereo not drawn) | 6.65%
43 | CC1(C)N=C(N)N=C(N)N1c1ccc(OCCOc2ccc(S(=O)(=O)F)cc2)cc1 | -59.4%
44 | C[N+](C)(Cc1ccc([N+](=O)[O-])cc1)c1ccc(N(CCCl)CCCl)cc1 | -15.4%
45 | [Cl][Pt]([Cl])[Cl].[NH-]C1CN2CCC1CC2 (stereo not drawn) | 22.4%
46 | [CH3][Sn]([CH3])([Br])[CH2]CCCBr | 98.7% (active)
47 | CCCCCCCCCCCCCCCCP(=O)(O)OP(=O)(O)OCC1OC(n2cnc3c(N)ncnc32)C(O)C1O (stereo not drawn) | 58.6%
48 | CCCOP(=O)(OCCC)C(=O)Nc1ccc(Br)cc1 | -24.1%
49 | [Cl][Pt][Cl].c1ccc([PH+](c2ccccc2)c2ccccc2)cc1.c1ccc([PH+](c2ccccc2)c2ccccc2)cc1 | -6.6%
50 | CN(C)c1ccc(C=O)cc1.[C-]#[O+].[C-]#[O+].[C-]#[O+].[Cr] | 1%
51 | CN(C)c1ccc([N+](=O)[O-])c([N+](=O)[O-])c1 | 7.95%
52 | CC1(C)CN=C(Nc2ccc(Cl)cc2)S1 | 13.5%
53 | N[C@@H](Cc1ccc2oc3cc(=O)c4ccccc4c-3nc2c1)C(=O)O | 39.2%
54 | CC1=CC(=O)C2=C(C)C[C@H](O)[C@@H]3[C@H](OC(=O)[C@H]3C)[C@@H]12 | 17.2%
55 | CCOP(=O)(OCC)C(O)c1ccc(Cl)cc1 (stereo not drawn) | -9.35%
56 | c1ccc(N=Nc2ccccc2)cc1 | -9.55%
57 | CNC(=O)N1CN(c2ccccc2)C2(CCN(CCCC3(c4ccc(F)cc4)OCCO3)CC2)C1=O | -8.8%
58 | O=C1C(=C([O-])c2ccccc2)C(=O)c2ccccc21.O=C1C(=C([O-])c2ccccc2)C(=O)c2ccccc21.[Fe+2] | 22.2%
59 | C[C@]12CCC(=O)C=C1CC[C@@H]1[C@@H]2CC[C@]2(C)C(=O)[C@H](n3ccnc3)C[C@@H]12 | 3.2%

Row | SMILES | growth inhibition
60 | Cc1cc(C(C)(C)C)ccc1O | 4.6%
61 | [NH-]C(CCC(N)=O)C(=O)O.[NH-]C(CCC(N)=O)C(=O)O.[Pd+2] (stereo not drawn) | -71.6%
62 | CC1C(C)(C)P(=O)(Oc2ccc3ccccc3c2)C1(C)C (stereo not drawn) | 80.7% (active)
63 | c1ccc(-c2ccc[n+](CC[n+]3cccc(-c4ccccn4)c3)c2)nc1 | -11.4%
64 | O=C(O)C(O)CO.[Pb] (stereo not drawn) | 12.4%
65 | Cc1ccc(S(N)(=O)=O)cc1 (tested in a mixture with another compound) | 10.8%
66 | Cc1ccc2nc(CCl)[nH]c2c1 | 18.4%
67 | CCCCS(=O)(=O)C(c1ccccc1)c1ccccc1 | 56.5%
68 | CCOP(=O)(OCC)/C(C#N)=C/C=C/c1ccco1 | 4.2%
69 | OC1(C#[C][Hg][C]#CC2(O)CCCCC2)CCCCC1 | 97.3% (active)
70 | CCOc1cc(CCNC)c2c(ccc3ccc(OC)c(O)c32)c1OC | 26.9%
71 | Oc1cc(Cl)ccc1Cl | 96.5% (active)
72 | C[C@]12CC[C@H]3[C@@H](CCC4=C(Br)C(=O)CC[C@@H]43)[C@@H]1CC[C@@H]2O | -19.6%
73 | COc1cc(C=Nc2ccc(C(=O)O)c(O)c2)ccc1N(CCCl)CCCl | 41%
74 | Cc1cc2oc(=O)c3c(c2c(O)c1CN1CCOCC1)CCCC3 | 15.6%
75 | CC1=C(C)C(=O)O[C@@H]([C@](C)(O)[C@]2(O)CC[C@@]3(O)[C@@H]4C[C@H]5O[C@]56[C@@H](O)C=CC(=O)[C@]6(C)[C@H]4CC[C@]23C)C1 | 13.4%
76 | CC(C)/C=C/C1(C(C)C)C(=O)NC(=O)NC1=O | 14.1%
77 | COC(=O)C(Cl)Cl | -47.9%
78 | NC(=O)c1cc(N(CCCl)CCCl)c([N+](=O)[O-])cc1[N+](=O)[O-] | 14.4%
